# Assay outcomes deposited in PubChem by National Center for Advancing Translational Sciences (NCATS).
# aSyn yeast inh: rescues yeast growth from alpha-synuclein toxicity; 370,000 compounds, 0.14% hits; Potency, µM (series often up to 46.1 µM), for the others: top-dose growth rescue (activation), actives largely listed as activators; Yeast expressing alpha-synuclein, growth rescue, BacTiter-Glo, 24 h; AID 652106; also: potency is read from the fitted curve at half-maximal effect; % of control where 0% means no effect; nearly all actives have a fitted effect of over 65% in size
#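 Screening used galactose-induced yeast with toxic alpha-synuclein levels, exposed to compound for 24 hr at 30 deg C. Cell growth, read with BacTiter-Glo luminescence, gave the measured signal.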
# FUS suppressor: rescues growth of FUS-expressing yeast; S. cerevisiae FUS-expressing, growth rescue, OD600, 24 h; 390,000 compounds, 0.24% hits; Potency, µM (titrated, usually from 76.6 µM), usual class: activators; AID 1347120;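 also: potency is read from the fitted curve at half-maximal effect; plate controls were DMSO vehicle for no effect and reference control for full effect; nearly all actives have a fitted effect of over 55% in size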
#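 Restored growth of FUS-toxic S. cerevisiae, read as 600 nm absorbance after 24 h at 30C in galactose medium (starting OD 0.005). Controls CP55940 and DMSO.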
# Mm-Cpn inhibitor: blocks the Methanococcus maripaludis chaperonin Mm-Cpn; 330,000 compounds, 0.031% hits; purified Mm-Cpn ATPase, ADP Transcreener TR-FRET; Potency, µM (top dose mostly 76.9 µM), for the others: top-dose activity, negative = inhibition, most hits filed as inhibitors; also: potency is read from the fitted curve at half-maximal effect; % is scaled to controls: 0 for no effect and ±100 for the full control effect; nearly all actives have a fitted effect of over 80% in size
#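 ATPase turnover read by TR-FRET ADP competition (Eu cryptate antibody/ADP-d2, 665/590 nm): 10uM ATP final, 25nM Mm-CPN final, 30 min 37degC after 10-min compound preincubation, pH 7.4 Tris/KCl/MgCl2/DTT buffer.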
# Abeta rescue: A-beta toxicity reversal in yeast. yeast expressing A-beta42, growth rescue, OD600, 48 h; response scale: 0% DMSO, 100% iron-clioquinol control. Potency, µM (top dose mostly 46.1 µM), hits mostly activators. 410,000 compounds, 0.063% hits; also: potency is read from the fitted curve at half-maximal effect; nearly all actives have a fitted effect of over 55% in size
#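 Yeast growth medium received pinned compounds, then yeast cells expressing toxic A-beta were added; plates incubated at 30 C for 48 hr. Growth read as absorbance at 600 nm, normalized to DMSO and equimolar FeCl3 plus clioquinol controls.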
# CCT chaperon mod: cytosolic chaperonin activity modulation | purified chaperonin ATPase assay, HTRF ADP detection, 30 min | activity change, % (no concentration beside the values), hits read low | 360,000 compounds, 0.3% hits | AID 651819; in the data active = activity change below about -30%; also: % is scaled to controls: 0 for no effect and ±100 for the full control effect
#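 First, chaperonin was dispensed at 40 nM or 20 nM final depending on batch activity. Next, compounds were pinned at 76 uM and ATP added at 10 uM. After 30 min at 37 °C, ADP detection reagents ran 30 min at ambient temperature.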
# TDP-43 yeast inh: rescues yeast growth from TDP-43 toxicity. AID 652104. 410,000 compounds, 1.8% hits. TDP-43 expressing yeast growth rescue, BacTiter-Glo, 24 h. Potency, µM (doses to about 46.1 µM), for the others: top-dose growth rescue (activation), actives largely listed as activators; also: potency is read from the fitted curve at half-maximal effect; % of control where 0% means no effect; nearly all actives have a fitted effect of over 50% in size
#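 Yeast expressing TDP-43 (pregrown in raffinose, seeded at OD600=0.02 in galactose medium) exposed to compounds 24 hr at 30 deg C. Growth read by BacTiter-Glo luminescence; rescue of toxicity appears as increased signal.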
# * = called active by the depositor; i = inactive; ? = inconclusive; / = not tested or not shown; [ ] = dose if it differs, or a comment. Rows were chosen to be rich in hits. Some 2.3% of all compounds tested hit in one or more screens of this group. Unless noted, calls follow the shape of the dose curve; as a rule, active = well fitted curve in the direction sought with a large enough effect; inconclusive = small, poorly fitted or top-dose-only effect, or another doubt; inactive = no such curve, though single readings can be large; an effect the other way counts as inactive or inconclusive.
SMILES,aSyn yeast inh,FUS suppressor,Mm-Cpn inhibitor,Abeta rescue,CCT chaperon mod,TDP-43 yeast inh
S=C(Nc1cccc2ccccc12)NC1CCCCC1,21.1%,i,-1.5%,12.6µM*,-1.3,3.8%
COCC1CCN(Cc2c(C(=O)N3CCc4ccccc4C3)nc3ccc(Cl)cn23)C1 (stereo not given),8.0%,7.08µM*,-6.7%,i,-1.7,7.0%
O=C(OCc1c(Cl)cccc1Cl)c1cccnc1Cl,7.4%,i,0.1%,i,0.1,12.6µM*
O=C(Cn1cc(SCc2cccc(C(F)(F)F)c2)c2ccccc21)N1CCCCCC1,/,i,/,i,/,3.7%
COc1ccc(C2=Nc3ccccc3N(C(=O)c3ccc(C(F)(F)F)cc3)C2C(=O)NCc2ccccc2)cc1 (stereo not given),8.6%,22.4µM*,/,i,/,-1.6%
CCn1c(/C(C#N)=C/c2ccccc2Cl)nc2ccccc21,/,i,/,i,/,17.8µM*
CC(C)C[C@H](NC(=O)c1nc[nH]c1C(=O)NC(c1ccccc1)c1ccccc1)C(=O)OC(C)(C)C,6.7%,14.1µM*,/,i,-1.7,-13.6%
CC(C)C[C@H]1COc2cccc(F)c2S(=O)(=O)N1C,/,i,/,/,/,/
CCOc1cccc(C(=O)Nc2ccc(N3CCCC3)cc2)c1,-4.1%,i,-5.5%,i,-4.4,1.2%[1.82 µM]
COC(=O)C1=C(C)Nc2nc(-c3ccccc3)nn2C1c1ccc(C)o1 (stereo not given),-12.1%,i,-0.3%,11.2µM*,1.3,0.0%
COc1cccc(CCC(=O)N(C)C2CCCN(Cc3ccccc3F)C2)c1 (stereo not given),-2.9%,i,-1.3%,i,-2.0,13.1%
COc1cc(OC)c2c(c1)S(=O)(=O)C(c1ccccc1)=C2N,0.8%,i,-3.6%,15.8µM*,-2.0,5.2%
Cc1sc(-n2c(C)cc(/C=C3\SC(=S)NC3=O)c2C)c(C#N)c1C,12.3%,15.8µM*,0.9%,i,0.1,-30.3%
C[C@@H](NC(=O)c1[nH]cnc1C(=O)Nc1ccccc1)c1ccccc1,-7.0%,i,0.4%,i,0.4,22.4µM*
CCCn1ccc2c(OCC(=O)Nc3ccc(OC)c(OC)c3)cccc2c1=O,/,i,/,i,/,0.0%
Cc1c(Cl)ccc2sc(N3CCN(C(=O)C4CC4)CC3)nc12,/,?,/,i,/,31.6µM*
CCOCCc1nn2c(=O)cc(COC(=O)c3ccccc3Br)nc2s1,/,i,/,i,/,18.7%
OCCNc1nc(SCc2ccccc2)nc2sc3c(c12)CCC3,-10.5%,/,-1.1%,i,-0.1,10µM*
Cc1ccc2nc(N3CCC(C(=O)O)CC3)nc(-c3ccccc3)c2c1,12.0%,i,-11.4%,i,-0.4,22.4µM*
COc1cccc(CNc2ccc(S(N)(=O)=O)cc2)c1OCc1ccccc1F,6.7%,i,-5.2%,i,-1.2,10.3%
CCCCS/C(N)=N/N=C/c1ccccc1O,-3.1%,i,0.4%,i,-1.8,11.2µM*
O=C(COc1ccccc1)OCC(=O)c1ccc(O)cc1O,3.5%,i,0.3%,12.6µM*,-1.0,24.9%
CCSc1ccc(-c2cc(NC=O)c3ncc(-c4cccc(C(=O)NCCN(C)C)c4)n3c2)cc1,-19.6%,i,/,i,-0.4,21.7%
COc1ccc(N2CCN(C(=O)CCc3c(C)nc4c(-c5ccccc5)c(C)nn4c3C)CC2)cc1,/,?,/,i,/,22.4µM*
CCCCNC(=S)N(C)/N=C/c1ccc(F)cc1,-15.2%,/,1.0%,i,-2.0,11.2µM*
SMILES,aSyn yeast inh,FUS suppressor,Mm-Cpn inhibitor,Abeta rescue,CCT chaperon mod,TDP-43 yeast inh
CC(C)NC(=O)C1(N2C(=O)c3ccccc3C2=O)CCCC1,-6.9%,i,/,i,2.3,11.2µM*
COc1cc(C(=O)Sc2ccc(C)cc2)cc(OC)c1OC,-21.0%,/,1.5%,i,0.5,28.2µM*
NC(=O)[C@H](Cc1cc2ccccc2s1)NC(=O)[C@@H]1CC2(CC(c3cccc(NC(=O)[C@@H]4CCC(=O)N4)c3)=NO2)CN1C(=O)/C=C/c1c(F)cccc1Cl (stereo not given in full),-7.5%,?,0.1%,i,0.8,10.5%
Cc1ccc(NCc2cccn2-c2nnc(N3CCC(C(=O)NCCc4ccc(Cl)cc4)CC3)s2)cc1,/,?,/,?,/,35.5µM*
O=C1C(=O)N(CC2CCCO2)C(c2ccccc2[N+](=O)[O-])/C1=C(/O)c1ccccc1 (stereo not given),1.4%,i,-0.2%,i,-49.4*,-6.0%
COc1ccc(C)cc1NC(=O)COCc1cc(-c2ccc(F)cc2)on1,/,?,/,i,/,35.5µM*
CCc1nc(C(N)=O)c2[nH]c(=O)n(-c3ccc(OC)cc3OC)c2n1,-2.9%,i,0.2%,i,-3.5,6.5%
COc1ccc(OC)c2sc(N3CCN(C(=O)C(C)(C)C)CC3)nc12,/,i,/,i,/,22.4µM*
CN1C(=O)C[C@@](C#N)(C(=O)NCCc2ccccc2)[C@H]1c1ccccc1,/,i,/,/,/,/
c1ccc(-c2nc(-n3ccnc3)nc(-n3ccnc3)n2)cc1,/,i,2.3%,i,-2.1,?
Clc1ccccc1Nc1ncnc2c1nnn2Cc1ccccc1,-6.0%,i,-9.2%,i,-2.5,-8.1%
COc1ccc([C@@H]2[C@@H]3C(=O)N(C(C)(C)C)C(=O)[C@@H]3[C@]3(Cc4ccccc4)C(=O)N(c4cccc(C)c4)C(=O)N23)cc1,-7.0%,28.2µM*,-0.1%,i,-0.5,-6.7%
Cc1ccc(Nc2c3c(nc4nncn24)CCC3)cc1C,/,i,/,i,/,?
CCC(=O)Nc1ccc2c(c1)C(=O)N(C)[C@@H]1CC[C@@H](CC(=O)NCc3ccc(OC)cc3)O[C@H]1CO2,/,i,/,/,/,/
CC(=O)/C(=C\N(C)C)Sc1ccc(C)cc1,23.9%,i,-2.3%,i,0.1,29.2%
CCCN1C(=O)c2ccccc2NC1c1ccc(OC)c(COc2ccc([N+](=O)[O-])cc2)c1 (stereo not given),9.0%,/,/,/,/,/
Cc1nc(-c2ccccc2)sc1-c1ccnn1C,-0.4%,i,-1.7%,i,-0.4,16.3%
COc1ccccc1-c1cc(C(F)(F)F)nc(S(=O)(=O)CCCC(=O)Nc2cccnc2Cl)n1,-0.1%,i,-7.1%,i,2.0,12.6µM*
CNc1nc(C)c([N+](=O)[O-])c(Nc2ccc(OC)cc2)n1,10.6%,i,1.4%,i,-3.5,12.6µM*
CC(C)Oc1ccc(C(=O)N2CCC(c3nc4ccccc4o3)CC2)cc1,/,i,/,i,/,27.1%
O=[N+]([O-])c1ccc(N/N=C/c2ccc(OCc3cccc4ccccc34)cc2)nc1,8.8%,i,-6.0%,i,0.2,-10.8%
